Laboratory results published in PubChem BioAssay (NCI).
This is part of a sample that, as a whole, favours compounds with a hit. Of some 79,000 tested, about 15% had one in any assay. A number with no mark means an inactive call. Activity calls are given as the source filed them. Cut-off read from the data, not from the text of the source: active = growth inhibition above about 70%; inactive = the rest.

Legend:
[1] = NCI Yeast Anticancer Drug Screen. Data for the rad52 strain (AID 147);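 note: 0% = growth of vehicle-treated control cultures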; settings: S. cerevisiae rad52 mutant growth inhibition, active compounds read high
Method in brief: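 Measured: yeast growth inhibition. System: strain with a defined DNA damage repair alteration. Reference: vehicle-treated control cultures.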

[2] = NCI Yeast Anticancer Drug Screen. Data for the wt1 strain (AID 149);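 note: 0% = growth of vehicle-treated wt1 cultures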; settings: S. cerevisiae wt1 strain (SPY 50644) growth inhibition, active compounds read high
Method in brief: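 Growth inhibition read against vehicle controls after compound exposure of the wt1 yeast strain.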

[3] = NCI Yeast Anticancer Drug Screen. Data for the rad50EPP+ strain (AID 151);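 note: 0% = growth of vehicle-treated control cultures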; settings: S. cerevisiae rad50 mutant strain, active compounds read high
Method in brief: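 One strain with a rad50 alteration (rad50EPP+) was compound-treated, its growth then compared to that of vehicle controls.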

[4] = NCI Yeast Anticancer Drug Screen. Data for the mgt1 strain (AID 153); settings: S. cerevisiae mgt1 mutant growth inhibition, active compounds read high
Method in brief: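 After exposure of the mgt1 yeast mutant to compound, growth was measured and reported as inhibition compared with vehicle controls.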

[5] = NCI Yeast Anticancer Drug Screen. Data for the rad50 strain (AID 155);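 note: 0% = growth of vehicle-only cultures of the same strain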; settings: S. cerevisiae rad50 strain growth inhibition, active compounds read high
Method in brief: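 Readout: growth inhibition relative to vehicle-treated cultures. Compound exposure was carried out in a genetically defined yeast strain deficient in DNA damage repair.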

[6] = NCI Yeast Anticancer Drug Screen. Data for the mec2-1 strain (AID 157); settings: S. cerevisiae mec2-1 strain, active compounds read high
Method in brief: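 Test agents were screened against the mec2-1 yeast strain, with defined DNA repair or cell cycle alteration. Growth was scored as inhibition against vehicle-only controls.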

[7] = NCI Yeast Anticancer Drug Screen. Data for the rad14 strain (AID 159);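 note: 0% = growth of vehicle-treated control cultures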; settings: S. cerevisiae rad14 strain growth inhibition, active compounds read high
Method in brief: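 Growth inhibition vs vehicle controls; genetically altered yeast strain (DNA damage repair defect) treated with test compounds.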

[8] = NCI Yeast Anticancer Drug Screen. Data for the sgs1 mgt1 strain (AID 161);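 note: 0% = growth of cultures given vehicle only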; settings: S. cerevisiae sgs1 mgt1 strain, active compounds read high
Method in brief: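 Test agents were incubated with a DNA-repair-mutant yeast strain. Growth was then read and compared against vehicle-treated controls.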

[9] = NCI Yeast Anticancer Drug Screen. Data for the CLN2oe strain (AID 163);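 note: 0% = growth of vehicle-only control cultures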; settings: S. cerevisiae CLN2oe strain, active compounds read high
Method in brief: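 Here, growth inhibition in a cell-cycle-altered yeast strain after compound exposure was quantified against vehicle control growth.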

[10] = NCI Yeast Anticancer Drug Screen. Data for the cln2 rad14 strain (AID 165);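 note: 0% = growth equal to vehicle treated cultures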; settings: S. cerevisiae cln2 rad14 strain, active compounds read high
Method in brief: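 Growth of compound-exposed yeast (cln2 rad14 genotype) measured and expressed as inhibition relative to vehicle.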

[11] = NCI Yeast Anticancer Drug Screen. Data for the bub3 strain (AID 167); settings: S. cerevisiae bub3 mutant strain, active compounds read high
Method in brief: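 Readout: yeast growth inhibition, expressed relative to vehicle-only wells. The test organism is a mutant strain from a panel with lesions in DNA repair or checkpoint genes.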

[12] = NCI Yeast Anticancer Drug Screen. Data for the wt2 strain (AID 169);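 note: 0% = growth of vehicle-treated yeast cultures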; settings: S. cerevisiae wt2 strain growth inhibition, active compounds read high
Method in brief: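 Genetically defined yeast strains from a DNA-repair/cell-cycle panel were used. Compound-exposed yeast growth was measured, and the inhibition was calculated relative to vehicle treatment.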

[13] = NCI Yeast Anticancer Drug Screen. Data for the mlh1 strain (AID 171);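 note: 0% = growth of vehicle-treated control cultures of the same strain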; settings: S. cerevisiae mlh1 strain growth inhibition, active compounds read high
Method in brief: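 Here the genetically defined yeast mutant is grown with each compound, and the extent to which its growth falls below that of vehicle-exposed cells is reported.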

[14] = NCI Yeast Anticancer Drug Screen. Data for the sgs1 strain (AID 173);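 note: 0% = growth of vehicle-only control cultures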; settings: S. cerevisiae sgs1 mutant, active compounds read high
Method in brief: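 Relative growth inhibition, referenced to vehicle, was determined in a yeast strain with a defined alteration affecting DNA damage repair or cell cycle control after compound exposure.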

[15] = NCI Yeast Anticancer Drug Screen. Data for the mlh1 rad18 strain (AID 175); settings: S. cerevisiae mlh1 rad18 strain growth inhibition, active compounds read high
Method in brief: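 In this whole-cell yeast screen, a strain with altered DNA damage repair is challenged with compound, and its growth is measured against matched vehicle-treated controls.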

[16] = NCI Yeast Anticancer Drug Screen. Data for the rad18 strain (AID 177); settings: S. cerevisiae rad18 mutant growth inhibition, active compounds read high
Method in brief: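 Screen uses a yeast strain with a defined lesion in DNA damage repair; compound effect is read as loss of growth compared to untreated vehicle cultures.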

[17] = at 5.0 µM (retest, dose inferred, filed as 0.5)
[18] = at 50.0 µM (retest, dose inferred, filed as 5.0)

Q: For `C[S+](C)C1(c2ccccc2)C(=O)c2ccccc2C1=O`, which growth inhibition ([1]; at 1.2 µM) is on record?
A: 8%

Q: What about the growth inhibition ([1]; at 3.7 µM) of the same compound?
A: 11%

Q: What about the growth inhibition ([1]; at 11.0 µM) of the same compound?
A: 20%

Q: And the growth inhibition ([1]; at 33.0 µM)?
A: 35%

Q: And the growth inhibition ([1]; at 100.0 µM)?
A: 73% (active)

Q: And the growth inhibition ([2]; at 1.2 µM)?
A: 1%

Q: And the growth inhibition ([2]; at 3.7 µM)?
A: 2%

Q: What about the growth inhibition ([2]; at 11.0 µM) of the same compound?
A: 1%

Q: What about the growth inhibition ([2]; at 33.0 µM) of the same compound?
A: 3%

Q: And the growth inhibition ([2]; at 100.0 µM)?
A: 12%

Q: What about the growth inhibition ([3]; at 1.2 µM) of the same compound?
A: 1%

Q: What about the growth inhibition ([3]; at 3.7 µM) of the same compound?
A: 3%

Q: And the growth inhibition ([3]; at 11.0 µM)?
A: 9%

Q: And the growth inhibition ([3]; at 33.0 µM)?
A: 36%

Q: What about the growth inhibition ([3]; at 100.0 µM) of the same compound?
A: 72% (active)

Q: And the growth inhibition ([4]; at 1.2 µM)?
A: 2%

Q: And the growth inhibition ([4]; at 3.7 µM)?
A: 1%

Q: And the growth inhibition ([4]; at 11.0 µM)?
A: 4%

Q: What about the growth inhibition ([4]; at 33.0 µM) of the same compound?
A: 3%

Q: What about the growth inhibition ([4]; at 100.0 µM) of the same compound?
A: 36%

Q: And the growth inhibition ([5]; at 1.2 µM)?
A: 1%

Q: What about the growth inhibition ([5]; at 3.7 µM) of the same compound?
A: 7%

Q: And the growth inhibition [5, 17]?
A: 7%

Q: What about the growth inhibition ([5]; at 11.0 µM) of the same compound?
A: 18%

Q: What about the growth inhibition ([5]; at 33.0 µM) of the same compound?
A: 42%

Q: And the growth inhibition [5, 18]?
A: 76% (active)

Q: What about the growth inhibition ([5]; at 50.0 µM) of the same compound?
A: 77% (active)

Q: And the growth inhibition ([5]; at 100.0 µM)?
A: 72% (active)

Q: And the growth inhibition ([6]; at 1.2 µM)?
A: 3%

Q: And the growth inhibition ([6]; at 3.7 µM)?
A: 0%

Q: And the growth inhibition [6, 17]?
A: -9%

Q: And the growth inhibition ([6]; at 11.0 µM)?
A: 0%

Q: And the growth inhibition ([6]; at 33.0 µM)?
A: 11%

Q: What about the growth inhibition [6, 18] of the same compound?
A: 1%

Q: What about the growth inhibition ([6]; at 50.0 µM) of the same compound?
A: -11.7%

Q: What about the growth inhibition ([6]; at 100.0 µM) of the same compound?
A: 30%

Q: And the growth inhibition ([7]; at 1.2 µM)?
A: 1%

Q: And the growth inhibition ([7]; at 3.7 µM)?
A: 0%

Q: What about the growth inhibition ([7]; at 11.0 µM) of the same compound?
A: 2%

Q: What about the growth inhibition ([7]; at 33.0 µM) of the same compound?
A: 6%

Q: What about the growth inhibition ([7]; at 100.0 µM) of the same compound?
A: 22%

Q: And the growth inhibition [8, 17]?
A: 6%

Q: And the growth inhibition [8, 18]?
A: 6%

Q: And the growth inhibition ([8]; at 50.0 µM)?
A: 1.35%

Q: What about the growth inhibition ([9]; at 1.2 µM) of the same compound?
A: 1%

Q: What about the growth inhibition ([9]; at 3.7 µM) of the same compound?
A: 2%

Q: What about the growth inhibition ([9]; at 11.0 µM) of the same compound?
A: 8%

Q: And the growth inhibition ([9]; at 33.0 µM)?
A: 13%

Q: What about the growth inhibition ([9]; at 100.0 µM) of the same compound?
A: 26%

Q: And the growth inhibition [10, 17]?
A: 6%

Q: And the growth inhibition [10, 18]?
A: 10%

Q: And the growth inhibition ([10]; at 50.0 µM)?
A: 9.8%

Q: And the growth inhibition ([11]; at 1.2 µM)?
A: 1%

Q: And the growth inhibition ([11]; at 3.7 µM)?
A: 2%

Q: And the growth inhibition [11, 17]?
A: -7%

Q: What about the growth inhibition ([11]; at 11.0 µM) of the same compound?
A: 2%

Q: And the growth inhibition ([11]; at 33.0 µM)?
A: 8%

Q: And the growth inhibition [11, 18]?
A: 10%

Q: What about the growth inhibition ([11]; at 50.0 µM) of the same compound?
A: 35.9%

Q: What about the growth inhibition ([11]; at 100.0 µM) of the same compound?
A: 30%

Q: And the growth inhibition ([12]; at 1.2 µM)?
A: 2%

Q: And the growth inhibition ([12]; at 3.7 µM)?
A: -1%

Q: And the growth inhibition ([12]; at 11.0 µM)?
A: 0%

Q: And the growth inhibition ([12]; at 33.0 µM)?
A: 6%

Q: And the growth inhibition ([12]; at 100.0 µM)?
A: 32%

Q: What about the growth inhibition ([13]; at 1.2 µM) of the same compound?
A: 1%

Q: And the growth inhibition ([13]; at 3.7 µM)?
A: -1%

Q: What about the growth inhibition ([13]; at 11.0 µM) of the same compound?
A: 0%

Q: And the growth inhibition ([13]; at 33.0 µM)?
A: 7%

Q: And the growth inhibition ([13]; at 100.0 µM)?
A: 30%

Q: What about the growth inhibition ([14]; at 1.2 µM) of the same compound?
A: -1%

Q: What about the growth inhibition ([14]; at 3.7 µM) of the same compound?
A: -2%

Q: What about the growth inhibition ([14]; at 11.0 µM) of the same compound?
A: -1%

Q: What about the growth inhibition ([14]; at 33.0 µM) of the same compound?
A: 16%

Q: And the growth inhibition ([14]; at 100.0 µM)?
A: 52%

Q: What about the growth inhibition [15, 17] of the same compound?
A: 10%

Q: And the growth inhibition [15, 18]?
A: 10%

Q: What about the growth inhibition ([15]; at 50.0 µM) of the same compound?
A: 27.9%

Q: And the growth inhibition ([16]; at 1.2 µM)?
A: 5%

Q: And the growth inhibition ([16]; at 3.7 µM)?
A: 9%

Q: And the growth inhibition ([16]; at 11.0 µM)?
A: 16%

Q: What about the growth inhibition ([16]; at 33.0 µM) of the same compound?
A: 36%

Q: What about the growth inhibition ([16]; at 100.0 µM) of the same compound?
A: 54%
